Cycloheximide cs = Cycloheximide Counterscreen for Small Molecule Inhibitors of Shiga Toxin | cell reporter, cycloheximide protein synthesis inhibition counterscreen | actives 12% (n = 300,000) | max response, %; in the data active = max response mostly above about 13%, no sharp cut-off; inactive = mostly below about 14%; note: read at 38.3 µM for the half of the compounds with a filed dose
Lassa entry inh = qHTS for Inhibitors of binding or entry into cells for Lassa Virus; Lassa virus pseudotype entry inhibition, cell reporter; Potency, µM (top dose mostly 37.9 µM), most hits filed as inhibitors; actives 1.2% (n = 300,000); AID 540256, 2011; calls by dose curve; tested in HEK293 cells; note: nearly all actives have a fitted effect of over 50% in size
AMA1 RON2 block = qHTS for Inhibitors of AMA1-RON; Towards Development of Antimalarial Drug Lead: Primary Screen | Plasmodium falciparum AMA1 (3D7) - RON2 peptide interaction | AlphaScreen AMA1-biotinylated RON2 peptide binding | Potency, µM (highest dose often 58.2 µM), hits mostly inhibitors | actives 0.2% (n = 360,000) | AID 720542, 2013; active = well fitted inhibition curve with a large enough effect; inconclusive = small, poorly fitted or top-dose-only effect; inactive = no such curve, though single readings can be large or run the other way; note: nearly all actives have a fitted effect of over 45% in size
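AMA1 (3D7) with his tag at 25 nM final met compounds first, then biotinylated RON2 peptide at 25 nM; detection used donor plus acceptor beads, 10 µg/mL apiece, read by AlphaScreen after 30 min at room temperature.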
MARV entry inh = qHTS for inhibitors of binding or entry into cells for Marburg Virus; actives 1.8% (n = 300,000); AID 540276, 2011; Marburg virus pseudotyped entry inhibition, cell reporter; Potency, µM (top dose mostly 37.8 µM), most hits filed as inhibitors; calls by dose curve; tested in HEK293 cells
Shiga inhibitor = A qHTS for Small Molecule Inhibitors of Shiga Toxin. inhibition, % at 38.7 µM. AID 2315, 2010. Vero cells, Shiga toxin protein synthesis inhibition reporter. actives 9.2% (n = 290,000); in the data active = inhibition mostly above about 28%, no sharp cut-off; inactive = mostly below about 43%
Each line names hits and unclear results; the compound was inactive in the other large screens. Shown is part of a subset that was picked to be rich in hits.

CCN(CC)CCn1c2ccccc2c2n[nH]c(=S)nc21	Lassa entry inh inconclusive
O=C(Nc1ccc2c(c1)OCCO2)C1CCN(C(=O)c2ccc([N+](=O)[O-])cc2)CC1	none (no result: Lassa entry inh, MARV entry inh)
CSCC[C@H](NC(=O)OC(C)(C)C)C(=O)N/N=C/c1cccc2nccnc12	none
Cc1ccc(N(CC(=O)Nc2ccc(Br)c(C)c2)S(=O)(=O)c2cccs2)cc1	MARV entry inh inconclusive (no result: Cycloheximide cs, AMA1 RON2 block, Shiga inhibitor)
O=C1NN(c2ccccc2)C(=O)/C1=C/c1coc2ccccc2c1=O	Cycloheximide cs 81, Lassa entry inh inconclusive, MARV entry inh inconclusive, Shiga inhibitor 54
N/C(=N\OC(=O)c1cccnc1)c1ccccc1Cl	Cycloheximide cs 27, Shiga inhibitor 84 (no result: Lassa entry inh, MARV entry inh)
CC1(c2nnnn2-c2ccc3c(c2)OCCO3)CCC(=O)N1CCc1ccccc1F (stereo unspecified)	none (no result: Cycloheximide cs, Lassa entry inh, MARV entry inh, Shiga inhibitor)
O=C(Nc1ccc2oc(-c3ccncc3)nc2c1)c1ccc([N+](=O)[O-])o1	Cycloheximide cs 32, MARV entry inh inconclusive, Shiga inhibitor 53
O=C(/C=C/c1ccc(Cl)cc1Cl)NC(=S)Nc1ccccn1	Cycloheximide cs 38.0, Lassa entry inh inconclusive, MARV entry inh inconclusive, Shiga inhibitor 85.7
CCCCC(=O)Nc1ccc(C(=O)NCCc2ccccc2)cc1	Cycloheximide cs 30.6, AMA1 RON2 block inconclusive, MARV entry inh inconclusive
O=C(c1cc(S(=O)(=O)N2CCOCC2)c(Cl)cc1Cl)N1CCN(S(=O)(=O)c2cccc(F)c2)CC1	none (no result: Cycloheximide cs, Shiga inhibitor)
CCN(CC)CCNC(=O)CCc1c(C)nc2c(c(C)nn2-c2ccc(C)cc2)c1C	none (no result: Lassa entry inh, MARV entry inh)
CCOC(=O)C1(C(C)C)Oc2ccccc2C(c2ccc(OC)cc2)=C1C(=O)OC (stereo unspecified)	none (no result: Lassa entry inh, AMA1 RON2 block, MARV entry inh)
CN(C)c1ccc(NC(=O)Nc2ccc3snnc3c2)cc1	Cycloheximide cs 27, Shiga inhibitor 45
O=C(NCc1nnnn1-c1ccc(F)cc1)c1cc2ccccc2o1	none (no result: Cycloheximide cs, Lassa entry inh, MARV entry inh, Shiga inhibitor)
COc1ccc(S(=O)(=O)N2CCN(C(=O)c3ccc(COc4ccccc4)o3)CC2)cc1	none (no result: Cycloheximide cs, Lassa entry inh, MARV entry inh, Shiga inhibitor)
CCN(CC)Cc1c(O)ccc2c(=O)c(-c3ccccc3)coc12	Cycloheximide cs 31 (no result: Lassa entry inh, MARV entry inh, Shiga inhibitor)
Cn1nnnc1SCc1nc2ccccc2s1	Cycloheximide cs 38, Lassa entry inh inconclusive, MARV entry inh inconclusive, Shiga inhibitor 94
Cc1cc(C)n2nc(C(=O)Nc3ccc4c(c3)OCO4)nc2n1	Cycloheximide cs 31.6, Lassa entry inh inconclusive, Shiga inhibitor 61.1
O=C(CSc1nnc(Cc2cccs2)n1-c1ccccc1)NC1CCCCC1	Lassa entry inh 14µM
CCOc1ccc(C(=O)O/N=C(\N)c2ccccn2)cc1OCC	Cycloheximide cs 52, Shiga inhibitor 85 (no result: Lassa entry inh, MARV entry inh)
N/C(=N\OC(=O)COc1ccc(Br)cc1Cl)c1cccnc1	Cycloheximide cs 45, Lassa entry inh inconclusive, MARV entry inh inconclusive, Shiga inhibitor 93
O=C(Nc1ccc(N2CCN(C(=O)c3cccs3)CC2)c(Cl)c1)c1cccnc1	Lassa entry inh inconclusive, MARV entry inh inconclusive
COc1cccc(NC(=O)Nc2ccncc2)c1	Cycloheximide cs 17
CC(Oc1ccc(Cl)cc1Cl)C(=O)Nc1ncccn1 (stereo unspecified)	Cycloheximide cs 21.9, Lassa entry inh inconclusive
O=C(/C=C\c1ccco1)Oc1cccc2cccnc12	Cycloheximide cs 23, MARV entry inh inconclusive
CC[C@H](C)[C@H](NC(=O)[C@H](Cc1ccc(O)cc1)NC(=O)[C@@H]1CCCN1C(=O)[C@H](CCCCN)NC(=O)[C@@H](N)CCCCN)C(=O)N[C@@H](CC(C)C)C(=O)O	none (no result: Lassa entry inh, AMA1 RON2 block, MARV entry inh)

Bioassay records deposited in PubChem by National Center for Advancing Translational Sciences (NCATS).
